Compound activity as filed in PubChem BioAssay.
PP1 counter: blocks human PP1-alpha phosphatase, a PP5 counter-screen; P62136; inhibition, % at 6.7 µM; 320,000 tested, 0.9% active; purified PP1alpha, OMFP fluorescence;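 active = inhibition above the mean inhibition of all tested compounds plus 3 SD, computed separately for each screening campaign, cut at about 15% in these data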
Beta apoptosis: beta cell apoptosis inhibition. INS-1E cytokine-induced death, ATP luminescence, 48 h; percent of positive-control rescue, neutral wells zero. protection from apoptosis, % (concentration not given with the values). 300,000 tested, 0.8% active. AID 435005;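 active = Every replicate reaches about 75%, or at least half do and their mean reaches it too, limit read from the data; inconclusive = At least half of replicates reach the limit but their mean does not; inactive = Under half of replicates reach the limit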;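 also: 0% = cytokine-treated negative control wells and 100% = positive control rescue; higher means more ATP so stronger rescue from cytokine killing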
PP5 primary: PP5 (human) phosphatase inhibition; purified PP5c, OMFP substrate fluorescence; inhibition, % at 6.7 µM; 320,000 tested, 0.18% active; AID 1987;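 active = inhibition above the campaign's mean inhibition across all tested compounds plus 3 SD, cut at about 9.5% in these data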;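 also: 0% = DMSO only and 100% = 100 µM cantharidin control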
Target sequence (P53041 whole entry, looked up): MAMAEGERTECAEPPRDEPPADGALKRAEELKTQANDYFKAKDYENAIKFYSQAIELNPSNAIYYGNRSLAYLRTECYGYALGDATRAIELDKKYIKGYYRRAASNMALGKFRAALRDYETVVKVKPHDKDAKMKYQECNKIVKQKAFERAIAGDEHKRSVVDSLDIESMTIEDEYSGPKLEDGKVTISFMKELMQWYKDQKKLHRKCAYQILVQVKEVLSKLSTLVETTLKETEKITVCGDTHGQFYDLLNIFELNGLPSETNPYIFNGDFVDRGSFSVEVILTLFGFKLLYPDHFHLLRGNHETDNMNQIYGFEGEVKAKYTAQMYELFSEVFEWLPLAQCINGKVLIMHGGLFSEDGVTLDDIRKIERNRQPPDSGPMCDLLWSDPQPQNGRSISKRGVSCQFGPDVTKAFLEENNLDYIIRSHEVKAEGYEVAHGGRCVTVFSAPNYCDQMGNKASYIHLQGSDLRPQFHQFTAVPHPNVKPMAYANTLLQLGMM
SKKanGAS inh: blocks kanamycin growth of S. pyogenes SKKanGAS strain; inhibition, % at 7.5 µM; AID 1662; 300,000 tested, 1.3% active; BacTiter-Glo, 6 h;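 active = mean replicate score, as percent of positive control median, at least 50; inconclusive = mean below 50 but one replicate at or above 50; inactive = mean and every replicate below 50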;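 also: strain carries kanamycin resistance gene driven by streptokinase promoter and grows in 40 µg/ml kanamycin; loss of luminescence reflects streptokinase promoter inhibition or plain growth inhibition; 0% = median of DMSO wells and 100% = positive control at its reference dose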
CSC inhib: cancer stem cell inhibition; cancer stem cell-like cells viability, luminescence; inhibition, % at 7.5 µM; 300,000 tested, 1.1% active; AID 2717; in the data active = inhibition above about 75%; inconclusive = no clear call, values can overlap the other calls; tested in HMLE shEcad cells
PP1 inh confirm: confirmation of human PP1 phosphatase inhibitors; inhibition, % at 6.7 µM; shares compounds with PP1 counter; purified PP1alpha, OMFP substrate fluorescence; 1,900 tested, 52% active;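 active = mean PP1 inhibition above a set limit taken from the earlier primary screen, cut at about 15% in these data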
PP5 counter: counter-screen for PP1 inhibitors: human PP5 phosphatase inhibition. shares compounds with PP1 counter. purified PP5c, OMFP fluorescence. inhibition, % at 6.7 µM. 1,900 tested, 4% active;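 active = mean PP5 inhibition over triplicate wells above about 9.5% taken from the earlier PP1 screen, limit read from the data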
* hit, by the source's call; ? = inconclusive; . = no result shown. Rows were chosen to be rich in hits. Some 3.1% of all compounds tested hit in one or more screens of this group.

SMILES | PP1 counter | Beta apoptosis | PP5 primary | SKKanGAS inh | CSC inhib | PP1 inh confirm | PP5 counter
N#C/C(=C/c1ccc(-c2ccc(S(N)(=O)=O)cc2)o1)c1nc2ccccc2s1 | 19.6* | 9.1 | -1.6 | . | 4.0 | 21.9* | -6.9
CCNc1c(NS(=O)(=O)c2ccc(Cl)s2)c(=O)oc2ccccc12 | -1.3 | 5.3 | 2.1 | 2.1 | -2.3 | . | .
CCC1(c2ccccc2)NC(=O)N(CC(=O)Nc2ccc(S(=O)(=O)Nc3ncccn3)cc2)C1=O (stereo not given) | -1.3 | -2.7 | 0.9 | 11.0 | -8.7 | . | .
COc1cccc(OC)c1C(=O)Nc1nc2ccc(S(C)(=O)=O)cc2s1 | -1.5 | -6.2 | -0.2 | -4.9 | 6.7 | . | .
CCCCn1c(SCC(=O)NCc2ccco2)nc2ccccc2c1=O | -2.4 | 6.7 | -0.7 | -4.6 | -11.2 | . | .
Cc1ccc(S(=O)(=O)N2[C@@H](c3cccc(Cl)c3)C(C(=O)O)=CC[C@H]2c2ccc(C(C)C)cc2)cc1 | 29.0* | -3.6 | 2.2 | . | 9.2 | 21.0* | 2.0
O=C(Nc1nccs1)c1cccc2ccccc12 | 0.3 | -2.4 | 0.0 | 3.8 | -0.4 | . | .
COc1ccccc1NC(c1cccnc1)c1ccc2cccnc2c1O (stereo not given) | 18.2* | 14.1 | 2.8 | 5.2 | 40.1 | 19.2* | -3.2
O=c1/c(=C/c2ccccn2)sc2nc3ccccc3n12 | 4.5 | 1.4 | 2.4 | -1.8 | -13.8 | . | .
C#CCOCCOCCOCCNc1nc(N2CCN(C(=O)CCCCCCCCCCNC(=O)[C@H](CCCCN)n3cc(C)nn3)CC2)nc(N2CCN(C(=O)CCCCCCCCCCNC(=O)[C@H](CCCN=C(N)N)n3cc(C[C@@H](C)CC)nn3)CC2)n1 | 53.2* | 99.5* | 5.0 | . | 168.0* | 49.8* | -0.3
CC(=O)C1=C(O)C(=O)N(c2cc(C(C)(C)C)on2)C1c1ccc(C(C)C)cc1 (stereo not given) | 7.8 | -6.7 | 1.7 | 37.6 | -4.7 | . | .
O=c1[nH]c(NCCO)nc2c1C1(CCCCC1)Cc1ccccc1-2 | 18.6* | 10.5 | 1.0 | . | 4.5 | 2.5 | 0.3
CCN(CC)CCNC(=O)CCc1nnc2ccc(N3CCC(C)CC3)nn12 | -0.1 | -7.0 | -0.8 | -4.7 | -4.5 | . | .
O=C(CCn1c(=O)c2cccn2c2cccnc21)N1CCN(c2cccc(Cl)c2)CC1 | 2.3 | 6.1 | 2.4 | -4.3 | -5.5 | . | .
Cn1c(-c2c(N)n(-c3ccccc3)c3nc4ccccc4nc23)nc2ccccc21 | 6.2 | -1.0 | 2.5 | -19.1 | 4.3 | . | .
O=C(/C=C/c1ccc(Br)cc1)c1ccc(NC(=O)c2ccco2)cc1 | 22.3* | -3.4 | 0.8 | -4.5 | 48.1 | 22.1* | 1.4
Cc1ccc(S(=O)(=O)NN2C(=O)/C(=C/c3cccn3C)SC2=S)cc1 | 2.2 | -1.2 | -0.4 | . | -4.1 | . | .
O=C(CSc1nnc(C2CC2)n1C1CC1)c1ccc(Br)s1 | . | -3.4 | . | . | -8.2 | . | .
CC(=O)C1=C(O)C(=O)N(c2ccc(Br)cc2)C1c1ccc(Cl)cc1 (stereo not given) | 27.8* | 6.6 | -1.6 | 11.9 | 2.9 | 20.6* | -1.3
CC12CCC(=O)N1C(C(=O)OCc1c(Cl)cccc1Cl)CS2 (stereo not given) | -0.7 | -1.1 | -0.1 | 5.8 | -1.6 | . | .
O=C1CC(=C(c2ccccc2)c2ccccc2)C(=O)N1CCCCN1CCN(c2cccc(Cl)c2)CC1 | 25.0* | -3.8 | 4.6 | 11.9 | 113.1* | 3.5 | -1.9
CCCC(=O)NC(c1ccccc1Cl)c1ccc2cccnc2c1O (stereo not given) | 19.9* | 98.8* | 3.5 | 17.9 | 109.4* | 10.1 | -3.0
Cc1ccc(S(=O)(=O)CCC(=O)Nc2nc(-c3ccccn3)cs2)cc1 | 27.2* | -15.4 | 1.6 | . | 26.8 | 40.3* | 2.4
Cc1ccc(Nc2c(-c3ccccn3)nc3cccc(C)n23)cc1 | 39.7* | 116.9* | 3.7 | 101.6* | ? | 50.0* | 4.3
CCOc1ccc(N=Cc2c(C)[nH]n(-c3nc4ccccc4[nH]3)c2=O)cc1 | 22.9* | 113.8* | 1.8 | 41.6 | 118.2* | 13.6 | 0.9
CCOC(=O)C(=NCCCN(C)C)NNc1ccc(Br)cc1 | -5.6 | 3.8 | 1.7 | -10.3 | 17.6 | . | .
CCCCN(C(=O)c1cccc(-n2cccc2)c1)c1c(N)n(Cc2ccccc2)c(=O)[nH]c1=O | 34.5* | -4.6 | 2.0 | 6.1 | -20.1 | -0.3 | -6.1
CC1=NN(c2ccccc2)C(=O)/C1=C/c1c(O)n(-c2ccc(F)c(Cl)c2)[nH]c1=O | 18.4* | 1.2 | 10.0* | 71.7* | 103.4* | 9.3 | 0.2
Cc1ccc(Nc2nc(Cl)c(C=O)s2)cc1Cl | 2.5 | 17.0 | 0.3 | 29.1 | 8.5 | . | .
